Results taken from PubChem BioAssay (EPA / NIEHS).
Inconclusive results are not listed. Active and inactive are the calls of the source. The calls were made as follows: active = hit-call score of the fitted dose curve at least 0.9, where 1 is the maximum; inconclusive = response in the unintended direction; inactive = score below 0.9.

Target: rat Thyrotropin Releasing Hormone Receptor (TRH), Trhr (gene 25570) (UniProt Q01717)
Assay: NVS_GPCR_rTRH: NovaScreen (NVS) G Protein-Coupled Receptor Assay for rat Thyrotropin Releasing Hormone Receptor (TRH) (AID 2283329);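 also: hit means lower bound tracer signal versus DMSO baseline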
Protocol: NVS_GPCR_rTRH is a biochemical, single-readout assay that uses extracted gene-proteins from Rat forebrain membranes in a tissue-based cell-free assay. Measurements were taken 4 hours after chemical dosing in a 48-well plate.NVS_GPCR_rTRH is one of one assay component(s) measured or calculated from the NVS_GPCR_rTRH assay. It is designed to make measurements of radioligand binding, a form of binding reporter, as detected with scintillation counting signals by Filter-based radiodetection technology.Data from the assay component NVS_GPCR_rTRH was analyzed into 1 assay endpoint. This assay endpoint, NVS_GPCR_rTRH, was analyzed in the positive analysis fitting direction relative to DMSO as the negative control and baseline of activity. Using a type of binding reporter, loss-of-signal activity can be used to understand changes in the binding as they relate to the gene Trhr. Furthermore, this assay endpoint can be referred to as a primary readout, because the performed assay has only produced 1 assay endpoint. To generalize the intended target to other relatable targets, this assay endpoint is annotated to the gpcr intended target family, where the subfamily is rhodopsin-like receptor.
Binding assays used specific radioligands (tritiated, iodinated) with non-radioactive competitive displacement ligands in agonist or antagonist protocols (as indicated) and various reference compounds and inhibitors to titrate specific binding to receptors and transporters. Most enzyme assays (CYPs, kinases, phosphatases, proteases, HDACs) used recombinant protein and specific substrates (fluorescence mostly, some colorimetric and radioactive) and inhibitors, followed by a biochemical separation of substrate and product. All assays for the biochemical HTS were initially run in duplicate at a single concentration (10 uM for CYP450 assays and 25 uM for all others). […] Each assay was run with positive and negative controls, and concurrent controls on every plate. The follow-up (secondary) screen tested active chemical-pairs in concentration series, as well as a few additional assays not tested in the primary screen, some selected negative inactives, and several cases re-run in the concentration series for confirmatory purposes.

Chain of rat Thyrotropin Releasing Hormone Receptor (TRH), Trhr (gene 25570) (Q01717 whole entry, looked up): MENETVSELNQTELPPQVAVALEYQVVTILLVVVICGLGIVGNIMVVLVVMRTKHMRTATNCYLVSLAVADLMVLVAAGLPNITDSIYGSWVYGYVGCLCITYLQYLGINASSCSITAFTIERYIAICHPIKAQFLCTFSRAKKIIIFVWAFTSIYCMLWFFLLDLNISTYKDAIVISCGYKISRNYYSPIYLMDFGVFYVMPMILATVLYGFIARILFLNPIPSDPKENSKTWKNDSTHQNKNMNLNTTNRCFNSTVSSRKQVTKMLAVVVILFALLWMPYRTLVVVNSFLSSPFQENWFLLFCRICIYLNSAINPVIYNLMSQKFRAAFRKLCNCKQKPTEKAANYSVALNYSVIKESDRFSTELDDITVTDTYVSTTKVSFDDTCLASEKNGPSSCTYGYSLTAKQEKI

outcome, inactive:
OCCc1ccccc1
CCCCCCCCSCCO
CN(C)c1cccc(O)c1
CCOC(=O)[C@@H](C)Oc1ccc(Oc2nc3ccc(Cl)cc3o2)cc1
CCNCCO
c1ccc(Oc2ccccc2)cc1
O=CCc1ccccc1
CSCCC=O
C1=CC2C3C=CC(C3)C2C1 (configuration not stated)
CN1CCOCC1
C=C[Si]1(C)O[Si](C)(C=C)O[Si](C)(C=C)O[Si](C)(C=C)O1 (configuration not stated)
COC(=O)c1ccc(C)cc1C1=NC(C)(C(C)C)C(=O)N1 (configuration not stated) (tested in a mixture with another compound)
CCCCCC(=O)CC
CC(=O)O[C@H]1C[C@@H]2CC[C@@]1(C)C2(C)C
CCCCCCCCN1CCCC1=O
CCCCCCCCCCCC(=O)OCC(O)CO (configuration not stated)
CC(C=O)Cc1ccc(C(C)(C)C)cc1 (configuration not stated)
C=CC(C)(O)CCC=C(C)C (configuration not stated)
CCOC(=O)C1OC1c1ccccc1 (configuration not stated)
COS(=O)(=O)O
O=C1OC(=O)c2c(Cl)c(Cl)c(Cl)c(Cl)c21
O=[N+]([O-])c1ccc(O)cc1C(F)(F)F
CCC(=O)O[C@@H]1C[C@H]2CC[C@]1(C)C2(C)C
CCCCCCCCCCCCCCN(CCO)CCO
CCCCCCCCC=CCCCCCCCC1=NCCN1CCO
C=Cc1ccc(C)cc1
OC[C@H]1O[C@@H]2O[C@H]3[C@H](O)[C@@H](O)[C@@H](O[C@H]4[C@H](O)[C@@H](O)[C@@H](O[C@H]5[C@H](O)[C@@H](O)[C@@H](O[C@H]6[C@H](O)[C@@H](O)[C@@H](O[C@H]7[C@H](O)[C@@H](O)[C@@H](O[C@H]8[C@H](O)[C@@H](O)[C@@H](O[C@H]9[C@H](O)[C@@H](O)[C@@H](O[C@H]1[C@H](O)[C@H]2O)O[C@@H]9CO)O[C@@H]8CO)O[C@@H]7CO)O[C@@H]6CO)O[C@@H]5CO)O[C@@H]4CO)O[C@@H]3CO
